Assay outcomes (PubChem BioAssay)
CRFBP-R2 block: antagonists of CRF-BP/CRF-R2 complex, primary screen, cell-based, HEK293, calcium dye fluorescence, uHTS; inhibition, % at 11.8 µM; 350,000 tested, 0.59% active; CRF-induced calcium fluorescence;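 active = inhibition of the ligand-induced calcium signal above about 50% at the single tested concentration, limit read from the data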
Keap1 Nrf2 FP: Keap1-Nrf2 protein-protein interaction inhibitors, primary screen, biochemical, fluorescence polarization, single point. Kelch-like ECH-associated protein 1 (Homo sapiens), Q14145. Keap1 Kelch-Nrf2 peptide fluorescence polarization, 1536-well. inhibition, % at 9.4 µM. 340,000 tested, 0.15% active; in the data active = inhibition above about 12%;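 note: human Keap1 Kelch domain with fluorescein labeled Nrf2 9mer peptide probe; 0% = neutral control wells and 100% = peptide positive control; higher means more block of Keap1 binding to Nrf2 peptide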
Target sequence (Q14145 whole entry, looked up, the tested form may be a part): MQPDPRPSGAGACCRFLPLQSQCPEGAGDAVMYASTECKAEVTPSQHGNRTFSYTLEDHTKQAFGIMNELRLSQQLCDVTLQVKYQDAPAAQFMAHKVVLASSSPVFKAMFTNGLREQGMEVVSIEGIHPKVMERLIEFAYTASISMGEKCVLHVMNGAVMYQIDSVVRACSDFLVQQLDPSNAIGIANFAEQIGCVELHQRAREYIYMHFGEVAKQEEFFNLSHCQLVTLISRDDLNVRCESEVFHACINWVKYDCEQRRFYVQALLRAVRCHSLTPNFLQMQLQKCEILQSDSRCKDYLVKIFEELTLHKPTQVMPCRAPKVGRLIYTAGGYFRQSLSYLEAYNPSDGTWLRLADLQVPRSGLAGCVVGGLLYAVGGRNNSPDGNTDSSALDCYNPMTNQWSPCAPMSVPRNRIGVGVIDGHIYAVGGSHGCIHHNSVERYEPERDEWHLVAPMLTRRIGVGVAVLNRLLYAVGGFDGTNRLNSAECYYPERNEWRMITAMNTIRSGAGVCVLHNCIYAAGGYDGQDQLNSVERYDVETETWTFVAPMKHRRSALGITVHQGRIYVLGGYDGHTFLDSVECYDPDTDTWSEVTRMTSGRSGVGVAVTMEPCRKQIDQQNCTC
LANA DNA inh: inhibitors of KSHV C-LANA binding to DNA, primary screen, biochemical, fluorescence polarization, FAM-LBS DNA, MBP-C-LANA, single point | AID 504423, 2011 | inhibition, % at 9 µM | Kaposi's sarcoma herpesvirus LANA C-terminal domain (residues 932-1162) DNA binding | 340,000 tested, 0.078% active;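 active = highest replicate inhibition at or above 60% at 9 µM, even if other replicates fall short; inactive = all replicates below 60% inhibition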;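 note: 0% = neutral control wells and 100% = 4 µM acridine orange control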
CRFR2-BP ag: agonists of CRF-BP/CRF-R2 complex, primary screen, cell-based, HEK293, calcium dye fluorescence, uHTS; activation, % at 13.2 µM; 350,000 tested, 0.46% active; CRF-binding protein / CRF receptor 2 complex (human); calcium dye fluorescence (FLIPR); percent of saturating CRF peptide response;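 active = activation of at least 50%, plus an integration ratio under a set limit after plate pattern correction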;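 note: plate controls were neutral control wells without compound for no effect and CRF at EC100 for full effect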
Cardiac RTF inh: cardiac RTF calcium sensitivity inhibitors, primary screen, biochemical, IANBD-TnC fluorescence, EC70 calcium; Troponin I, cardiac muscle (Homo sapiens) + Troponin T, cardiac muscle (Homo sapiens) + …; IANBD-labeled cardiac RTF, Ca2+ fluorescence; inhibition, % at 7.15 µM; 340,000 tested, 0.12% active; AID 493244, 2011;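 active = inhibition above the mean inhibition of all tested compounds plus 3 SD, cut at about 17% in these data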;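 note: assay run at fixed EC70 calcium of 1.6 mM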
cardiac RTF act: cardiac RTF calcium sensitivity activators, primary screen, biochemical, IANBD-TnC fluorescence, EC20 calcium. 340,000 tested, 0.24% active. Troponin I, cardiac muscle (Homo sapiens) + Troponin T, cardiac muscle (Homo sapiens) + …. IANBD-labeled TnC RTF fluorescence at EC20 calcium; 0% EC20 calcium, 100% full calcium. activation, % at 7.2 µM. AID 493008, 2010;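 active = activation above the mean over all tested compounds plus 3 SD, cut at about 30% in these data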;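 note: rise in fluorescence read as greater calcium sensitivity of cardiac thin filaments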
Starred values were filed as active, the others as inactive; i = inactive; + = active, no number. Only some compounds are listed: those with a hit (about 1.3% of all), similar ones and a draw of the others.

SMILES	CRFBP-R2 block	Keap1 Nrf2 FP	LANA DNA inh	CRFR2-BP ag	Cardiac RTF inh	cardiac RTF act
O=C(O)CN1C(=O)/C(=C\c2cn(CC(=O)N3CCOCC3)c3ccccc23)SC1=S	-52	-186	-35	69*	-154	134*
COc1ccc(-c2csc(/C(C#N)=C/Nc3ccc4c(c3)OCCO4)n2)cc1	7	-5	0	5	-5	-2
Cc1cc(C(F)(F)F)nn1Cc1ccc(C(=O)NCc2ccco2)o1	4	-1	0	2	-1	-1
COc1ccc(C(=O)Nc2ccc(C3CC3(Cl)Cl)cc2)cc1 (centres undefined)	75*	-5	0	3	-4	5
CC(C)C[C@H]1CN=C(Nc2ccccc2)N1CCc1cccc(F)c1	-22	-4	0	125*	-2	-2
Cc1cc(NS(=O)(=O)c2ccc(NC(=S)NC(=O)c3ccc(Br)cc3)cc2)no1	18	-4	-1	-2	-7	4
C=CCNc1nc(C2(C)CC3(CC(C)(C)OC3=O)C(=O)O2)cs1 (centres undefined)	10	0	1	1	-5	1
Nc1nn2c(C(F)(F)F)cc(=O)[nH]c2c1N=Nc1cccc(F)c1	87*	-1	2	-7	8	1
O=C1Cc2ccccc2Sc2ccc(O)cc21	-57	0	-1	92*	-5	3
CC(=O)c1cc(C#N)c(Oc2ccc(Cl)cc2Cl)nc1C	55*	-3	0	-6	-11	4
O=C(O)c1cc(-c2ccc(Cl)c(Cl)c2)n(-c2ccc(F)cc2)n1	13	-3	-1	-4	0	-3
C=CCC1=C/C(=C\c2c(N)n3nc(CC(=O)N4CCCC4)sc3nc2=O)C=C(OC)C1=O	-106	-10	-7	71*	-6	3
Cc1nnsc1C(=O)N/N=C/c1ccc2ccccc2c1O	-170	4	0	147*	-11	6
Cn1c(CN2CCCCC2)nc2cc(NS(=O)(=O)c3ccc(Cl)cc3)ccc21	-73	-2	-1	86*	-8	5
CN(C)S(=O)(=O)c1cccc(C(=O)NC2CCCc3ccccc32)c1 (centres undefined)	-9	-3	-2	-1	2	1
C(=C\c1ccco1)/C1=NN(c2ccccc2)C(c2ccco2)C1 (centres undefined)	-99	-3	-2	46	-41	3
S=c1[nH]nc(COc2ccccc2)n1/N=C/c1ccccc1Cl	10	-4	-26	-4	-6	2
COc1ccc(NC(=O)C(=O)NNC(=O)c2cccs2)cc1	7	2	0	0	-4	3
COc1ccc(-c2ccc3c(c2)S(=O)(=O)c2cccc(C(=O)NC4CCCCC4)c2C3=O)cc1OC	4	-5	4	7	-10	-1
COc1ccc(-c2cc(C(F)(F)F)c3c(n2)sc2c(O)cc(=O)[nH]c23)c(OC)c1	-126	-74	1	80*	-70	38*
Cc1ccc2[nH]c(CN3CCN(C)C(CCO)C3)c(C)c2c1 (centres undefined)	7	-2	1	-1	-4	-5
NC(=O)C1CCN(c2ccc3c(c2)S(=O)(=O)c2ccccc2C3=O)CC1	-9	0	5	20	-9	19
COC1=C/C(=C/c2c(N)n3nc(CC(=O)N4CCCCC4)sc3nc2=O)C=CC1=O	-59	-7	0	40	-8	10
CCOCCCNc1nc2c(C)cccn2c(=O)c1/C=C1\SC(=S)N(CC(C)C)C1=O	-358	-6	2	170*	5	3
O=C(Nc1ccccc1N1CCOCC1)c1ccc([N+](=O)[O-])cc1	-28	0	0	-2	-1	0
Cc1ccc(-c2csc(NC(=O)/C=C/c3ccco3)c2C(=O)O)cc1	45	3	4	-1	-1	-4
